Assay outcomes as filed in PubChem BioAssay.
The entries come from a sample that favours hits as a whole.
HT1080 IDH1KD tx = qHTS for induction of synthetic lethality in tumor cells producing 2HG: qHTS for the HT-1080-IDH1KD cell line; HT-1080 IDH1 knockdown viability, ATP luminescence, 48 h; AID 686971, 2013; hit rate 2% among 360,000; Potency, µM (top dose mostly 46.1 µM), for the others: top-dose activity, negative = toxicity, actives largely listed as cytotoxic;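 also: potency is read from the fitted curve at half-maximal effect; 0% = DMSO wells and -100% = cell-free medium wells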
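IDH1KD HT-1080 cells, 750/well, RPMI + 5% FBS; compound pinned after 2 h settling; 48 h, 37 °C; CellTiter-Glo luminescence; % activity normalised to DMSO and no-cell wells; curves fitted, classed by r2 and efficacy.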
HT1080NT lethal = qHTS for induction of synthetic lethality in tumor cells producing 2HG: qHTS for the HT-1080-NT fibrosarcoma cell line; Potency, µM (doses to about 46.1 µM), for inactives: at the top dose activity, negative = less viability, usual class: cytotoxic; HT-1080-NT fibrosarcoma viability, CellTiter-Glo ATP luminescence, 48 h; hit rate 1.6% among 360,000; AID 686970, 2013;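 also: NT is the 2HG producing partner of a matched IDH1 knockdown line; potency is read from the fitted curve at half-maximal effect; 0% = DMSO-treated cells and -100% = media-only wells without cells; nearly all actives have a fitted effect of over 55% in size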
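750 cells/well, RPMI + 5% FBS; 2 h settle, compound pin-transfer, 48 h at 37 degrees C. CellTiter-Glo 10 min RT, luminescence. Normalized to DMSO and media-only wells.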
12-LOX inh = Primary qHTS assay for inhibitors of human arachidonate 12S-lipoxygenase (ALOX12): Round 2; purified 12hLO, xylenol orange hydroperoxide absorbance; hit rate 1.1% among 580,000; Polyunsaturated fatty acid lipoxygenase ALOX12 (Homo sapiens), P18054; Potency, µM (top dose mostly 108 µM), without a hit: at the top dose activity change, negative = inhibition, usual class: inhibitors; AID 1671190, 2021; also: potency is read from the fitted curve at half-maximal effect
Target sequence (P18054 whole entry, looked up): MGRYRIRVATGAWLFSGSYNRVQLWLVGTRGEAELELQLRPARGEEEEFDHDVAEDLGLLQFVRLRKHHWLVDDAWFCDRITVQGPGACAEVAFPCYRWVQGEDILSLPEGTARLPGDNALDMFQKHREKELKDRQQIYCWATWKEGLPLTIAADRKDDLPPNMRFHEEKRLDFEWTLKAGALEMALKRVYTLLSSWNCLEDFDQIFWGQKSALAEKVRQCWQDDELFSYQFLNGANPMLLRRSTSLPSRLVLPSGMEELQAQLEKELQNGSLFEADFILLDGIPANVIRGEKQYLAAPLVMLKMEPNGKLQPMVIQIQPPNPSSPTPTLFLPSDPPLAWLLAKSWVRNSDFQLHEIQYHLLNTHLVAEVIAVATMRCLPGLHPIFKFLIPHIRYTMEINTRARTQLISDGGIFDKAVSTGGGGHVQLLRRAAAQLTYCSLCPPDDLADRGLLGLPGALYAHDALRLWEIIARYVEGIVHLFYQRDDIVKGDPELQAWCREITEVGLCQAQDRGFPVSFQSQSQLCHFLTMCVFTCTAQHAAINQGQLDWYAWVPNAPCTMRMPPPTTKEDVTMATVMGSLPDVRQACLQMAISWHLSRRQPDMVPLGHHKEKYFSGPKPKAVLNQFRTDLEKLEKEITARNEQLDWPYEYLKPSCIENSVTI
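Purified human 12hLO (150 nM final) in 25 mM Hepes, 0.01% Triton X-100, pH 7.0 was preincubated 15 min at room temperature with compound. Then 40 uM arachidonic acid was added, 30 min. Hydroperoxide was read by Fe-XO absorbance ratio 573/405 nm.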
IL-1B inflam inh = qHTS for Inhibitors of Inflammasome Signaling: IL-1-beta AlphaLISA Primary Screen; activity change, % at 57.5 µM; hit rate 4.7% among 360,000; THP-1 LPS/ATP IL-1B secretion, AlphaLISA, 16 h; stronger effect = lower value; in the data active = activity change below about -50%; inconclusive = mostly about -30% to -49%
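Secreted IL-1B measured by AlphaLISA bead assay after 16 h compound exposure of THP-1 cells; compounds (final up to 57.5 uM) added 1 h before LPS (250 ng/mL) and ATP (1.25 mM) stimulation; lower signal means less secretion.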
TDP1 cell CPT = qHTS for Inhibitors of human tyrosyl-DNA phosphodiesterase 1 (TDP1): qHTS in cells in presence of CPT. hit rate 12% among 420,000. AID 686979, 2013. chicken DT40 Tdp1-/-;hTDP1 cells + 20 nM CPT, ATP luminescence, 48 h. Potency, µM (series often up to 46.2 µM), without a hit: at the top dose activity change, negative = growth inhibition, most hits filed as inhibitors; also: potency is read from the fitted curve at half-maximal effect; nearly all actives have a fitted effect of over 55% in size
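Chicken DT40 Tdp1-/- cells complemented with human TDP1, 400 cells/well, exposed to compounds plus 20 nM camptothecin for at least 48 h at 37 C; viability read as ATP content by CellTiter-Glo luminescence.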
TDP1 cell noCPT = qHTS for Inhibitors of human tyrosyl-DNA phosphodiesterase 1 (TDP1): qHTS in cells in absence of CPT; DT40 Tdp1-/- hTDP1 cells, no CPT, ATP luminescence, 48 h; Potency, µM (top dose mostly 46.2 µM), for the others: top-dose activity change, negative = growth inhibition, usual class: inhibitors; hit rate 15% among 420,000; AID 686978, 2013; also: potency is read from the fitted curve at half-maximal effect; nearly all actives have a fitted effect of over 55% in size
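Stably hTDP1-transfected Tdp1-null chicken DT40 cells were treated with library compounds minus camptothecin and grown for at least 48 hr at 37 °C, after which cellular ATP was quantified by luminescence.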
Starred values were filed as active, the others as inactive; i = inactive; ? = inconclusive; nt = no result shown; [ ] = remark or other dose. Unless noted, calls follow the shape of the dose curve; as a rule, active = well fitted curve in the direction sought with a large enough effect; inconclusive = small, poorly fitted or top-dose-only effect, or another doubt; inactive = no such curve, though single readings can be large; an effect the other way counts as inactive or inconclusive. Unless noted, % is scaled to controls: 0 for no effect and ±100 for the full control effect.

SMILES	HT1080 IDH1KD tx	HT1080NT lethal	12-LOX inh	IL-1B inflam inh	TDP1 cell CPT	TDP1 cell noCPT
CC(=O)Oc1ccc(N(C(C)=O)S(=O)(=O)c2ccc3ccccc3c2)cc1	2%	-23%	-1%	?	?	21µM*
Cc1ccc2c(C)nc(/N=C(\N)NC(=O)Cc3ccccc3)nc2c1	nt	nt	-3%	nt	nt	nt
COCCOCCOCCOCCOC	nt	nt	12%[176 µM]	nt	nt	nt
O=C(NNS(=O)(=O)c1ccc(F)cc1F)C1Cc2c(ccc3ccccc23)O1 (stereo unspecified)	-1%	-1%	7%	39	18µM*	18µM*
COc1ccccc1-c1n[nH]c(=S)n1Cc1ccccc1	-9%	-22%	28µM*	18	-10%	-10%
CCNC(=O)c1cc(-c2ccc(Cl)cc2)nc2ccccc12	nt	nt	3%	nt	nt	nt
O=C(C[n+]1ccc2ccccc2c1)c1cccc2ccccc12	?	?	?	?	13µM*	8.2µM*
Cc1ccc2oc(=O)c(-c3nc(-c4ccc(F)cc4)no3)cc2c1	nt	nt	-20%	nt	nt	nt
COc1cc(NC(=O)Cn2cc(C#N)c3ccccc32)cc(OC)c1	nt	nt	0%	nt	nt	nt
CCn1c(SCC(=O)Nc2cc(C)on2)nc2c([nH]c3ccccc32)c1=O	-13%	-5%	5%	i	?	18µM*
Cc1c2ccccc2cc(Cc2ccccc2)[n+]1C	21µM*	0%	5.6µM*	18	23µM*	13µM*
COc1ccc(-c2csc3ncn(-c4cccc(C)c4)c(=O)c23)cc1OC	-18%	-14%	1%	?	?	?
NC(=O)[C@@H]1CC2(CC(c3cccc(NC(=O)COc4ccc(Cl)cc4)c3)=NO2)CN1C(=O)COc1ccc(Cl)cc1 (stereo partly specified)	?	?	-29%	-55*	?	12µM*
COc1ccc(-n2cc(C(=O)c3cc(Cl)ccc3O)cc(C#N)c2=O)cc1	-25%	-25%	?	1	0%	?
CCOc1ccc(-c2cn3c(n2)sc2cc(C(=O)NCCCN4CCCCC4)ccc23)cc1	nt	nt	9%	nt	1.6µM*	1.6µM*
O=C(Nc1ccncc1)c1c(F)c(F)c(F)c(F)c1F	-23%	-9%	47%	-96*	-10%	-29%
O=C(CN(Cc1ccco1)Cc1ccco1)Nc1cc(S(=O)(=O)N2CCCCC2)ccc1Cl	?	-7%	2%	-26	13µM*	12µM*
CCCC(CCC)C(=O)Nc1cccc(-c2nc3cccnc3s2)c1	nt	nt	?	nt	-8%	-2%
COCCn1c(=O)[nH]c2cc(C(=O)N3CCN(c4ccccc4)CC3)ccc2c1=O	1%	1%	-15%	4	-29%	?
CC1=C(C(=O)Nc2ccc(C)cc2C)C(c2cccs2)n2nc(SCc3ccccc3Cl)nc2N1 (stereo unspecified)	nt	nt	?	nt	10µM*	6.5µM*
O=C(c1ccccc1)N1CC(Oc2ccc(F)cc2F)C1	nt	nt	3%[6.33 µM]	nt	nt	nt
CN1CCN(c2nc3c(c(=O)[nH]c(=O)n3C)n2CCSc2nnnn2-c2ccccc2)CC1	1%	1%	0%	1	-16%	-21%
